Among the data in PubChem BioAssay (NCATS) are Potency values, retold here.

SMILES strings stand for the structures. Inconclusive results are not listed. The source made the active and inactive calls. Calls follow the shape of the dose curve; as a rule, active = well fitted inhibition curve with a large enough effect; inconclusive = small, poorly fitted or top-dose-only effect; inactive = flat fitted curve, though single readings scatter.

Test in all cases: qHTS profiling for inhibitors of Plasmodium falciparum proliferation (AID 504749); also: nearly all actives have a fitted effect of over 60% in size
Holding throughout (settings): P. falciparum in erythrocytes, SYBR Green DNA, 72 h; series mostly up to 12.8 µM

Test [1] relates to CP252. The method in brief:
(§1)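 Three-day growth assay of blood-stage parasites in erythrocytes (0.3% parasitemia, 2.5% hematocrit) at 37 C, 5% CO2, quantified by SYBR Green DNA staining after overnight detergent lysis.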

In test [2] the test system is CP260. The method in brief:
as §1

For test [3], the system named is CP335. The gist of the method:
as §1

Test [4] concerns DFO2036. The method in brief: as §1
Test [5] concerns DIV14. The method in brief: as §1
Test [6] deals with DIV17. The gist of the method:
as §1

Test [7] relates to DIV30. The method in brief: as §1
Test [8] concerns FAB9. The method in brief: as §1
The test system of test [9] is GB4. The method in brief: as §1
Test [10] has as its system ICS. The gist of the method: as §1
For test [11], the system named is JCK. The gist of the method: as §1
Test [12] has as its system N140. The gist of the method: as §1
The test system of test [13] is P93_24. The gist of the method:
as §1

The subject of test [14] is P94_40. The gist of the method:
as §1

The subject of test [15] is PAD. The method in brief: as §1
The test system of test [16] is PC26. The gist of the method:
as §1

Test [17] relates to PC49. The gist of the method:
as §1

Test [18] concerns TAB109. The gist of the method:
as §1

In test [19] the test system is W2. The gist of the method: as §1
Potency is read from the fitted curve at half-maximal effect.

`CCC(=O)O[C@@]1(C(=O)CCl)C(C)CC2C3CCC4=CC(=O)C=C[C@@]4(C)[C@]3(F)C(O)C[C@]21C` (some centres undefined): the Potency is 12.6 µM (active) in test [1]; 10 µM (active) in [2]; 10.7 µM (active) in [3]; 10 µM (active) in test [4]; 13.5 µM (active) in test [5]; 15.1 µM (active) in test [6]. Further, the Potency in test [7] is 12 µM (active); in [9], 12 µM (active); in test [10] it was 10 µM (active); in test [12], 8.91 µM (active); in test [13], 7.94 µM (active); in [14], 11.2 µM (active). Further, the Potency in test [15] is 7.94 µM (active); in test [16], 10.7 µM (active); in test [18], 11.2 µM (active); in test [19] it was 5.36 µM (active). Further, the Potency result in test [8], in [11] and in test [17] was “inactive” in each case.
